This is part of a sample that, as a whole, favours compounds with a hit. Of some 79,000 tested, about 15% had one in any assay. Cut-off read from the data, not from the text of the source: active = growth inhibition above about 70%; inactive = the rest.
Columns and labels:
[1] = NCI Yeast Anticancer Drug Screen. Data for the rad50 strain (AID 155);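 note: 0% = growth of vehicle-only cultures of the same strain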; settings: S. cerevisiae rad50 strain growth inhibition; at 50.0 µM; active compounds read high
Summary of the method: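 Cells are treated with compound, grown, and their growth is then scored against vehicle-only cultures of the same repair-deficient yeast strain.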

[2] = NCI Yeast Anticancer Drug Screen. Data for the mec2-1 strain (AID 157); settings: S. cerevisiae mec2-1 strain, at 50.0 µM, active compounds read high
Summary of the method: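 Test agents were screened against the mec2-1 yeast strain, with defined DNA repair or cell cycle alteration. Growth was scored as inhibition against vehicle-only controls.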

[3] = NCI Yeast Anticancer Drug Screen. Data for the sgs1 mgt1 strain (AID 161);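 note: 0% = growth of cultures given vehicle only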; settings: S. cerevisiae sgs1 mgt1 strain, at 50.0 µM, active compounds read high
Summary of the method: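 Test agents were incubated with a DNA-repair-mutant yeast strain. Growth was then read and compared against vehicle-treated controls.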

[4] = NCI Yeast Anticancer Drug Screen. Data for the cln2 rad14 strain (AID 165);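 note: 0% = growth equal to vehicle treated cultures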; settings: S. cerevisiae cln2 rad14 strain, at 50.0 µM, active compounds read high
Summary of the method: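 Growth of compound-exposed yeast (cln2 rad14 genotype) measured and expressed as inhibition relative to vehicle.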

[5] = NCI Yeast Anticancer Drug Screen. Data for the bub3 strain (AID 167); settings: S. cerevisiae bub3 mutant strain, at 50.0 µM, active compounds read high
Summary of the method: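 Part of a panel of yeast mutants defective in DNA damage repair or cell cycle regulation. Each strain is grown with compound, and inhibition is calculated relative to solvent-treated cultures.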

[6] = NCI Yeast Anticancer Drug Screen. Data for the mlh1 rad18 strain (AID 175); settings: S. cerevisiae mlh1 rad18 strain growth inhibition; at 50.0 µM; active compounds read high
Summary of the method: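 In this whole-cell yeast screen, a strain with altered DNA damage repair is challenged with compound, and its growth is measured against matched vehicle-treated controls.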

Measured: growth inhibition

CC(=N/N(C)c1ccccc1)/C(C)=N/N(C)c1ccccc1
inactive: [1] 19.1% | [2] 6.7% | [3] 3.7% | [4] 3.65% | [5] 4.35% | [6] 15.8%

CC(C)Cc1cnc(CC(C)C)c(=O)[nH]1
inactive: [1] -13.6% | [2] -44.6% | [3] -28.1% | [4] 10.8% | [5] -40.2% | [6] -25.9%

OCCCCCOCc1ccccc1
inactive: [1] 18.9% | [2] 3.6% | [3] 42.1% | [4] 42.8% | [5] -8.65% | [6] 23.3%

CC(CCC(=O)O)C1CCC2C3CCC4CCCCC4(C)C3CCC12C (stereo not drawn)
inactive: [1] 8.4% | [2] 41.9% | [3] 43.3% | [4] 17.3% | [5] 51.2% | [6] 49.5%

CC(=O)OCC1OC(OC(C)=O)C(NC(=O)C(C)NC(=O)OCc2ccccc2)C(OC(C)=O)C1OC(C)=O (stereo not drawn)
inactive: [1] 37.1% | [2] 6.9% | [3] 16.2% | [4] 11.6% | [5] -1.05% | [6] 14.6%

CCOC(=O)C(CO)C1CCCC1 (stereo not drawn)
inactive: [1] 10.3% | [2] -2.65% | [3] 7.9% | [4] -5.4% | [5] 5.05% | [6] 2.75%

COCC/C=C\CN(C(C)C)C(C)C
inactive: [1] -9.5% | [2] -13.3% | [3] -0.4% | [4] 5.45% | [5] 3.5% | [6] 1.05%

CSc1ccc(C2=CCCCC2)cc1
inactive: [1] -4.35% | [2] -1.7% | [3] 0.05% | [4] -15% | [5] 0.95% | [6] 17.9%

O=C(O)CC(NC(=O)/C(=C/c1ccccc1)NC(=O)c1ccccc1)C(=O)O (stereo not drawn)
inactive: [1] -2.45% | [2] 0.65% | [3] 2.95% | [4] 6.85% | [5] 25.1% | [6] -22.1%

CN(C)CCCn1cnc2cc(Cl)c(Cl)cc21
inactive: [1] 0.2% | [2] -6.4% | [3] -21% | [4] -0.8% | [5] 9.95% | [6] -0.15%

Cc1cc(N(CCC#N)CCC#N)ccc1/C(N=Nc1ccccc1)=N\NC(=O)c1cc(Cl)ccc1O
inactive: [1] 18.8% | [2] 9.8% | [3] 2.7% | [4] -3% | [5] -17.4% | [6] 30.9%

COc1ccccc1C(c1ccccc1OC)c1ccccc1C(=O)O
inactive: [1] 14.5% | [2] -3.35% | [3] 5.75% | [4] 15% | [5] 6.05% | [6] 26.9%

CC(C)CCNCCC(C)C
inactive: [1] 35.7% | [2] 25.1% | [3] -2.85% | [4] -36.3% | [5] -14.9% | [6] 21.9%

CC(/C=N/Nc1ccccc1)=N\N=c1/scc(-c2ccc(Cl)cc2)n1-c1ccc(Cl)cc1
inactive: [1] 22.4% | [2] 4.65% | [3] 13.9% | [4] -0.2% | [5] 11.1% | [6] 27.9%

CCN(CC)c1cccc2c1C1(O)CCC3(CC21)OCCCCO3 (stereo not drawn)
inactive: [1] -33% | [2] -21.6% | [3] -57.3% | [4] -1.65% | [5] -45% | [6] -28.9%

O=C(OCC(F)(F)C(F)(F)C(F)(F)C(F)(F)C(F)(F)C(F)F)OCC(F)(F)C(F)(F)C(F)(F)C(F)(F)C(F)(F)C(F)F
inactive: [1] 0.1% | [2] 9.05% | [3] -5.45% | [4] -3.65% | [5] -0.6% | [6] 0.95%

Cn1c2ccccc2c(=O)c2c(O)cc3c(c21)C=CC1(CCCCC1)O3
inactive: [1] -4.75% | [2] 11.4% | [3] -2.25% | [4] 19.1% | [5] -5.65% | [6] 25.1%

CCCCCCCCCCCCCCCCS(=O)(=O)N/N=C(/c1ccccc1Cl)N1CCOCC1
inactive: [1] -10.6% | [2] -35.4% | [3] -7.1% | [4] 16.4% | [5] -22.6% | [6] -6.75%

CC(C)(C#N)NC(=O)NC(C)(C)C(N)=O
inactive: [1] -4.1% | [2] 2.25% | [3] -3.25% | [4] -50.2% | [5] 9.5% | [6] -1.4%

N#CC1(C#N)C(CCl)C1(C#N)C#N
inactive: [1] 2.85% | [2] -6.95% | [3] -1.15% | [4] -15.2% | [5] -4% | [6] -8.6%

C=CCOC(=O)C(F)(F)F
inactive: [1] 0.15% | [2] -4.25% | [3] -0.7% | [4] 4.35% | [5] 6.85% | [6] -1.4%

CC(=O)Nc1ccc(OC(=O)Nc2ccc(C)c(NC(=O)Oc3ccc(NC(C)=O)cc3)c2)cc1
inactive: [1] 6.35% | [2] -6.95% | [3] 6.15% | [4] 24.5% | [5] 17.2% | [6] 7.25%

O=C(NC(=Nc1ccccc1)SCSC(=Nc1ccccc1)NC(=O)c1ccco1)c1ccco1
inactive: [1] -5.85% | [2] -7.9% | [3] -45.7% | [4] 12.7% | [5] -4.7% | [6] -12.4%

NCC(=O)N[C@H]1c2ccsc2/C(=N/O)[C@H]1O
inactive: [1] 3.1% | [2] 5.95% | [3] 3.65% | [4] 11.3% | [5] -10.2% | [6] 33.2%

O=C(O)Cn1ccc(=O)c2c([N+](=O)[O-])cccc21
inactive: [1] 27.2% | [2] 16.1% | [3] 0.35% | [4] 5.3% | [5] 8.55% | [6] -51.6%

Cc1c([N+](=O)[O-])cc2c(c1[N+](=O)[O-])C(C)(C)C(C)CC2(C)C (stereo not drawn)
inactive: [1] 1.2% | [2] -15.8% | [3] 6.45% | [4] -15% | [5] 45.7% | [6] -10.9%

OCc1nnn2c1CCC2
inactive: [1] 4.95% | [2] 0.05% | [3] -2.15% | [4] 11.4% | [5] 10.4% | [6] -6.25%

COc1ccc2oc(=O)[nH]c2c1
inactive: [1] 5.3% | [2] -3.95% | [3] 9.9% | [4] 13.1% | [5] -6.9% | [6] -4.5%

CCCCCNc1ccnc(=O)[nH]1
inactive: [1] 11.8% | [2] 6.8% | [3] 2% | [4] -39.5% | [5] -12.9% | [6] -12.7%

CCCOc1ccccc1C(=O)N1CCOCC1
inactive: [1] 25% | [2] -0.25% | [3] 7.8% | [4] 16.1% | [5] 8.8% | [6] 15.8%

CCOc1ccc2nc(NC(=O)CC(C)=O)sc2c1
inactive: [1] -17.6% | [2] -22% | [3] -4.3% | [4] 7.6% | [5] -17.9% | [6] 7.35%

Cc1cc2nnn(-c3ncccc3[N+](=O)[O-])c2cc1C
inactive: [1] 5% | [2] 5.85% | [3] -5.2% | [4] 17.8% | [5] 9.8% | [6] 19.4%

CC(C)C(=O)/C=C/c1ccc(Br)cc1
inactive: [1] 29.9% | [2] -4.95% | [3] 1% | [4] 2.6% | [5] -14.8% | [6] 24.9%

CCOC(=O)[C@@]12[C@H](N3C(=O)c4ccccc4C3=O)C(=O)N1CCS2(=O)=O
inactive: [1] -1.9% | [2] -5.7% | [3] -29.4% | [4] -22.9% | [5] -1.5% | [6] 6.95%

NC(=S)n1nc(-c2ccccc2)c(N=Nc2ccc(Br)cc2)c1-c1ccccc1
inactive: [1] 38.6% | [2] 3.8% | [3] 21.7% | [4] 15.4% | [5] 14.2% | [6] 12.4%

N=c1ccn(CC(O)COc2ccccc2)cc1 (stereo not drawn)
inactive: [1] -11.8% | [2] -13.8% | [3] -5.95% | [4] 10.6% | [5] 2.75% | [6] 9.55%

CCc1cc(CC)n2cnnc2n1
inactive: [1] 16.7% | [2] -3.75% | [3] -9% | [4] -29.6% | [5] 7.2% | [6] -8.5%

CC(C)=C1C(=O)C[C@@]2(C)C[C@H]3OC3(C)CC/C=C(/C)CCC12 (stereo partly drawn)
inactive: [1] 14.9% | [2] 11.7% | [3] 19.8% | [4] 12.9% | [5] 30.2% | [6] -62.5%
